Screening data (PubChem)
The full list was thinned out, with hits kept by preference.
Pf Dd2 inh – blocks in vitro growth of P. falciparum Dd2. P. falciparum Dd2 growth, SYBR Green, 72 h. hit rate 4.3% among 120,000. Potency, µM (doses to about 28.9 µM), actives largely listed as inhibitors; active means well fitted inhibition curve with a large enough effect; further: nearly all actives have a fitted effect of over 65% in size
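Readout: SYBR Green fluorescence, 485 nm excitation, 535 nm emission, after ~16 h lysis at 37C. Before that, Dd2-infected red cells (2.5% hematocrit) grew 72 h with compound, 29 uM top final concentration.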
Hits are given with their value; n = inactive; [ ] = dose if it differs, or a comment.

SMILES | Pf Dd2 inh
COCCCNC(=O)C1COC2(CCCCC2)N1C(=O)c1c(OC)cccc1OC (stereo not given) | 6.3µM
O=C1NCc2ccccc2CC12CCCN(Cc1ccnc3ccccc13)C2 (stereo not given) | n
CNc1cccnc1OC1CCN(S(=O)(=O)Cc2ccccc2)C1 (stereo not given) | n
CC(=O)N1Cc2ccccc2OC2(CCN(C(=O)CCc3c[nH]c4ccccc34)CC2)C1 | n
COc1ccc(CN2CCC3(CC2)OC(=O)N(Cc2ccccc2C#N)C3(C)c2ccccc2)cc1O (stereo not given) | n
CCOc1ccc(CNCc2c(C(=O)O)n(Cc3ccc(C)cc3)c3cc(C)ccc23)cc1 | n
O=C(NCCc1ccncc1)C1CN(C(=O)c2ccc(Cl)s2)CC12CCOCC2 (stereo not given) | n
COc1ccc(-c2cc(=O)oc3c4c(ccc23)OCN(Cc2ccccc2)C4)cc1 | 0.89µM
Cc1nc2c(c(-c3ccc(Cl)cc3)n1)CN(C(=O)c1ccccc1)CC2 | n
COc1ccc(Cl)cc1NC(=O)C[C@H]1NC(=O)c2ccccc2NC1=O | n
CCOc1ccc(NC(=O)c2c(NCc3ccc(C)o3)sc3c2CCC(C)C3)cc1 (stereo not given) | 11µM
C=CCNC(=O)N[C@H]1CCN(C(=O)C=C(C)C)[C@@H]1C(=O)N[C@H](Cc1ccccc1)C(N)=O | n
Cc1ccc(C)c(Nc2nn3c(=O)c4ccc(C(=O)NCCC5=CCCCC5)cc4nc3s2)c1 | 10µM
CC(C)c1noc(-c2cccn3c(CNC(=O)C4CCC4)nnc23)n1 | n
COc1cccc(N2CCN(c3ncnc4onc(-c5ccc(Cl)cc5)c34)CC2)c1 | n
CC(=O)Nc1ccc(S(=O)(=O)N[C@H]2CO[C@H]3[C@@H]2OC[C@H]3OC(=O)Nc2ccc(Oc3ccccc3)cc2)cc1 | 6.3µM
c1cncc(-c2cc(-c3cccc(N4CCOCC4)c3)cn3cncc23)c1 | n
O=C(NCC1CCN(Cc2cccc(F)c2)CC1)c1cc2ccc3cccnc3c2[nH]1 | 7.08µM
Cc1ccc(NC(=O)Cn2c(-c3ccc(F)cc3)nc(C)c(CCO)c2=O)cc1 | n
COCC1CN(C(C)=O)CC12CCN(S(=O)(=O)c1cnc[nH]1)CC2 (stereo not given) | n
Cc1ccc(C)c(N2CCN(Cc3csc(C)c3C)CC2)c1 | n
O=C(CCC(F)(F)F)N1CCC2(CCCN(CC3CCCCC3)C2=O)C1 (stereo not given) | n
Cc1cc(C(F)(F)F)n(CC(C)Cn2cc(-c3cncnc3)nn2)n1 (stereo not given) | n
COc1ccc(CNC(=O)c2cc3c(n2C)CCN(Cc2ccccc2)C3)cc1OC | n
CCc1noc(-c2cn(C3CCN(C(=O)c4cccc(C)c4)CC3)nn2)n1 | n
SMILES | Pf Dd2 inh
CCc1ccccc1S(=O)(=O)N1CCC(N(C(=O)COC)C2CCOCC2)CC1 | n
CC(C)N1CCN(C(=O)CCC[C@@H]2[C@H]3CCCN4CCC[C@@H](CN2Cc2ccccc2)[C@@H]34)CC1 | 4µM
Cc1noc(C)c1S(=O)(=O)N1CCC2(C1)C(=O)N(C)c1ccccc12 (stereo not given) | n
O=C(NCC12CC3CC(CC(C3)C1)C2)c1cc2nc(-c3ccc(Cl)cc3)cc(C(F)(F)F)n2n1 | n
Cc1ccc(CN(Cc2ccco2)C(=O)COc2ccccc2C)cc1 | n
CC(=O)Nc1cccc(-c2ncc3c(n2)OCCN(Cc2ccc(F)cc2F)C3=O)c1 | 13µM
Cc1cccc(NC(=O)CC2=C3CCCCC3N(C)C2=O)c1 (stereo not given) | n
Fc1ccccc1-c1cc2c(ccn2Cc2ccncc2)c(N2CCOCC2)n1 | n
COc1ccccc1-c1nnc([C@H]2CCN(C3CCOCC3)C2)o1 | n
CC1(C(=O)NC2CCCCC2)Cc2ccccc2C(=O)N1Cc1ccc(F)cc1 (stereo not given) | n
Cc1ccc(C2(O)CCN(CC(c3ccccc3)c3ccccc3)CC2)nc1 | 2.8µM
Cc1ccccc1Cn1c(=O)n(CC2CCC(C(=O)N3CCOCC3)CC2)c(=O)c2sccc21 (stereo not given) | n
CC(C)CCN1CCC(O)(c2csc(CN(C)Cc3cccnc3)n2)CC1 | n
COC[C@@H]1CCCN1Cc1cn(Cc2ccccc2)nc1-c1cc2ccccc2o1 | n
Cn1c([C@H]2CCN(C(=O)c3cccnc3)C2)nc2ccccc21 | n
CCOC(=O)c1ccccc1Nc1cc(C)nc2nc(-c3ccco3)nn12 | 10µM
CC(C)CNC(=O)N1CCC(c2nc(CCOCC3CCOCC3)no2)C1 (stereo not given) | n
COc1ccc(NC(=O)Cn2ccn3nc(-c4ccccc4)c(CO)c3c2=O)c(OC)c1 | n
CO[C@@H]1CO[C@H]2[C@@H]1OC[C@@H]2NC(=S)Nc1ccc(Cl)cc1 | n
CC(C)CNc1ccc2c(n1)C(C)(C(=O)N1CCC1)CN(Cc1ccccc1)C2 (stereo not given) | n
Cc1ccc(NCc2cccn2-c2nnc(N3CCC(C(=O)NCc4ccc(OC(C)C)cc4)CC3)s2)cc1 | n
CCn1c(C2CCCN(C(=O)Nc3ccc4c(c3)OCCO4)C2)nn(C)c1=O (stereo not given) | n
O=C(C1CC(=O)N(c2n[nH]c3cccc(F)c23)C1)N1CCSCC1 (stereo not given) | n
O=C(NCC(F)(F)F)c1cc(C2CC2)nc2c1c(C1CCCN1)nn2-c1ccccc1 (stereo not given) | 8.9µM
COc1ccc(CN(Cc2ccco2)C(=O)COc2ccccc2Cl)cc1 | n
SMILES | Pf Dd2 inh
Cc1ccc(CN2C[C@@H]3C(=O)N(Cc4ccc5c(c4)OCO5)C(=O)[C@@H]3C2)cc1 | n
c1ccc(CN2CCc3c(sc4ncnc(N5CCOCC5)c34)C2)cc1 | 7.9µM
CCc1cc(NCCNC(=O)c2ccccc2Cl)n2nccc2n1 | n
CC(C)(C)OC(=O)N1CCC(c2c(C(=O)N3CCN(C4CCCCC4)CC3)cnn2-c2cccc(Cl)c2)CC1 | 10µM
O=C(CC1N=C2c3ccccc3N=C(SCc3cccc(F)c3)N2C1=O)NCc1cccs1 (stereo not given) | n
COc1ccc(CN2CCC3(CC2)NCc2ccccc2NC3=O)cc1 | n
CN(Cc1ccccc1)C(=O)[C@@H]1Cc2nc[nH]c2CN1C(=O)CCC(=O)O | n
COC(=O)c1ccc2nc(CO[C@H]3CN(C(C)C)C[C@H]3F)[nH]c2c1 | n
Cc1ccc(C(=O)N2CCCN(c3nc4ncccc4o3)CC2)cc1 | n
CNC(=O)[C@@H]1CN(Cc2ccccc2C(F)(F)F)C[C@H]1CO | n
CCc1nc2c(c(-c3ccc(Cl)cc3)n1)CN([S+](C)(=O)[O-])CC2 | n
CCN1Cc2ccccc2NC(=O)C12CCNC2 (stereo not given) | n
COCc1noc(CCNC(=O)C2CCN(C(=O)C3CC3)CC2)n1 | n
O=C(NCc1ccccn1)C1CCN(C(=O)c2ncn3c2COC(c2ccc(Cl)cc2)C3)CC1 (stereo not given) | n
O=C(NCc1nc(-c2cccc(F)c2)c(-c2ccccn2)[nH]1)[C@@H]1C[C@@H](O)CN1 | n
COc1ccc(OC)c(NC(=O)c2nnn3c2COC(c2ccc(Cl)cc2)C3)c1 (stereo not given) | n
CC(C)NC(=O)C(C)[C@@H]1CC[C@@]2(C)CC[C@H](NC(=O)c3cncnc3)[C@@H](C)[C@@H]2[C@H]1O (stereo not given in full) | n
COc1cc(-c2nc(SCC(=O)Nc3ccc(C)cc3)c(-c3ccc(F)cc3)[nH]2)cc(OC)c1OC | n
Cc1cccnc1CN1CCN(c2ncncn2)CC1 | n
CC(=O)Nc1ccc(C(=O)N2CCC3(CC2)CN(C(=O)NC(C)C)Cc2ccccc2O3)cc1 | n
Cn1ccnc1C(=O)N1CCCCCCn2c(nnc2-c2ccc(F)cc2)CC1 | n
